PMP22 txn: Cell-based coincidence reporter assay to measure PMP22 gene transcription in S16 Pmp22-F2sN cells - Primary screen | Potency, µM (top dose mostly 57.5 µM), for inactives: at the top dose activity change, negative = inhibition, usual class: inhibitors | S16 Pmp22-F2sN Schwann cells, FLuc/NLuc coincidence luminescence, 24 h | 43,000 compounds, 2% hits; active means clear falling dose curves in both reporters; inconclusive means both reporters move, but less clearly or upward; inactive means either reporter flat; the % is the NLuc reporter signal; further: potency means the concentration at half of the fitted maximal effect; on the % scale 0 is the no-effect control and ±100 the full control effect
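qHTS, 1536-well. Cells seeded, compounds added by pin tool, 24 h 37C. Nano-Glo reagent 1 (lysis/FLuc), 10 min RT, read; Stop&Glo, 10 min RT, read NLuc.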
pS6 MEF inh: Acumen qHTS Assay for Inhibitors of the mTORC1 Signaling Pathway in MEF (Tsc2-/-, p53-/-) Cells: Sytravon | Tsc2-/- p53-/- MEF, phospho-rpS6 immunofluorescence/PI, 24 h | Potency, µM (top dose mostly 38.3 µM), for the others: at the top dose activity change, negative = inhibition, hits mostly inhibitors | 44,000 compounds, 0.78% hits | AID 493208, 2011;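 further: potency means the concentration at half of the fitted maximal effect; plate controls were DMSO for no effect and rapamycin for full effect; nearly all actives have a fitted effect of over 50% in size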
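Compounds act on Tsc2-/-, p53-/- fibroblasts carrying an empty vector for 24 h before fixation and dual staining for phospho-S6 and DNA (propidium iodide). Values are percentages of cells above a rapamycin-defined pS6/PI threshold.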
HTT promoter inh: Primary qHTS for Identification of Small Molecule Inhibitors of Huntingtin Promoter Activity; HEK293 HTT promoter firefly luciferase reporter, 24 h; AID 1508623, 2021; Potency, µM (highest dose often 57.5 µM), inactives show at the highest dose activity change, negative = inhibition, usual class: inhibitors; 48,000 compounds, 0.93% hits; further: potency means the concentration at half of the fitted maximal effect; nearly all actives have a fitted effect of over 50% in size
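HEK293 cells carrying firefly luciferase reporters were seeded at 2,500 per well in Opti-MEM and cultured for 24 h. They were then treated with compounds at up to 57.5 uM final for 24 h at 37 degrees C before Dual-Glo luminescence readout.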
S16 viability: Cell viability qHTS assay in S16 Pmp22-F2sN cells; S16 Pmp22-F2sN Schwann cells (luciferase reporters placed in the Pmp22 gene) viability, CellTiter-Glo, 24 h; Potency, µM (highest dose often 57.5 µM), for the others: top-dose activity change, negative = cytotoxicity, hits mostly cytotoxic; 43,000 compounds, 0.48% hits; further: potency means the concentration at half of the fitted maximal effect; on the % scale 0 is the no-effect control and ±100 the full control effect; nearly all actives have a fitted effect of over 65% in size
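Rat S16 Schwann reporter line, 24 h treatment with library compounds delivered at 23 nL per well. Cell viability by CellTiter-Glo luminescence.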
FH mod: Identification of activators of human fumarate hydratase by quantitative high-throughput screening; Fumarate hydratase, mitochondrial (Homo sapiens), P07954; FH coupled MDH/diaphorase resazurin fluorescence, 15 min; Potency, µM (titrated, usually from 79.9 µM), for inactives: at the top dose activity change, negative = inhibition, actives largely listed as inhibitors; 54,000 compounds, 0.22% hits; further: potency means the concentration at half of the fitted maximal effect; on the % scale 0 is the no-effect control and ±100 the full control effect; the screen sought activators but most active calls are inhibition curves; nearly all actives have a fitted effect of over 45% in size
Target sequence (P07954 whole entry, looked up): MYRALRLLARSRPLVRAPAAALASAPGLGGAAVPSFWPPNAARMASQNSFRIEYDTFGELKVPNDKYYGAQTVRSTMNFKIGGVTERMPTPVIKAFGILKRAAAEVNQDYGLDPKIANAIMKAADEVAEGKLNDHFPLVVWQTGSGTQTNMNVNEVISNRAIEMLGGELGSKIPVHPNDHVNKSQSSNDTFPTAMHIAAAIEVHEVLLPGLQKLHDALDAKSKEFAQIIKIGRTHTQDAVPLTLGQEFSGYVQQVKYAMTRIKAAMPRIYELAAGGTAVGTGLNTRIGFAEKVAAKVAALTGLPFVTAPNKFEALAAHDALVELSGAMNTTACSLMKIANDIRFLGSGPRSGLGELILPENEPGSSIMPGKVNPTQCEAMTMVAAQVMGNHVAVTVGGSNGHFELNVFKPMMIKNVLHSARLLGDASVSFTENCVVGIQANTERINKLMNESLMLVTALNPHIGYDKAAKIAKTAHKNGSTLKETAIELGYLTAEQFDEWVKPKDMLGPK
HTT-AS promoter: Primary qHTS for Identification of Small Molecule Activators of Huntingtin-Antisense Promoter Activity | HEK293 HTT-AS promoter firefly luciferase reporter, 24 h; response scale: percent change from vehicle, -100% = no light | Potency, µM (top dose mostly 57.5 µM), inactives show at the highest dose activity change, positive = activation, most hits filed as activators | 48,000 compounds, 0.24% hits | AID 1508624, 2021; further: potency means the concentration at half of the fitted maximal effect; nearly all actives have a fitted effect of over 55% in size
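Firefly luciferase signal from promoter-reporter HEK293 cells was scaled between vehicle (0%) and zero RLU (-100%). Compounds were tested at final concentrations of up to 57.5 uM over 24 h at 37 degrees C. PTC124 at 50 uM final served as control inhibitor.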
NLuc sat counter: Biochemical NLuc saturation counterscreen for small molecule modulators of PMP22 gene expression - Nano-Glo assay. shares compounds with PMP22 txn. 690 compounds, 4% hits. Secreted NLuc enzyme (filtered S16 cell medium), Nano-Glo luminescence. AID 1508638, 2021. Potency, µM (highest dose often 57.5 µM), for the others: at the top dose activity change, negative = inhibition, actives largely listed as inhibitors; further: potency means the concentration at half of the fitted maximal effect; on the % scale 0 is the no-effect control and ±100 the full control effect
NLuc Km ctr: Biochemical coelenterazine-based NLuc counterscreen for small molecule modulators of PMP22 gene expression - Km assay; secreted NLuc enzyme, coelenterazine luminescence, Km conditions; Potency, µM (titrated, usually from 57.5 µM), for the others: at the highest dose activity change, negative = inhibition, actives largely listed as inhibitors; AID 1508639, 2021; 690 compounds, 5% hits; shares compounds with PMP22 txn; further: potency means the concentration at half of the fitted maximal effect; on the % scale 0 is the no-effect control and ±100 the full control effect
FLuc counter: Biochemical FLuc counterscreen for small molecule modulators of PMP22 gene expression; shares compounds with PMP22 txn; purified P. pyralis FLuc, luminescence, 10 min; Potency, µM (top dose mostly 57.5 µM), for inactives: at the highest dose activity, negative = inhibition, most hits filed as inhibitors; 690 tested, under 10 active; AID 1508640, 2021; further: % of control where 0% means no effect
S16 F2sN tox cnf: Cell viability qHTS assay in S16 Pmp22-F2sN cells - Confirmatory screen | shares compounds with PMP22 txn | Potency, µM (doses to about 57.5 µM), for the others: top-dose activity change, negative = viability loss, most hits filed as cytotoxic | AID 1508641, 2021 | S16 Schwann cells viability, CellTiter-Glo ATP luminescence, 24 h | 690 compounds, 7% hits; further: potency means the concentration at half of the fitted maximal effect; on the % scale 0 is the no-effect control and ±100 the full control effect
PMP22 txn cnf: Cell-based coincidence reporter assay to measure PMP22 gene transcription in S16 Pmp22-F2sN cells - Confirmatory screen; shares compounds with PMP22 txn; S16 Schwann cells Pmp22-F2sN, dual luciferase, 24 h; Potency, µM (series often up to 57.5 µM), for the others: at the highest dose activity change, negative = inhibition, usual class: inhibitors; 690 compounds, 22% hits; AID 1508646, 2021; active means clear falling dose curves in both reporters; inconclusive means both reporters move, but less clearly or upward; inactive means either reporter flat; the % is the FLuc reporter signal; further: potency means the concentration at half of the fitted maximal effect
PMP22 HiBiT cnf: Cell-based HiBiT reporter assay to measure PMP22 protein expression in S16 Pmp22-HiBiT cells - Confirmatory screen; 95 tested, under 10 active; Potency, µM (series often up to 27.9 µM), for inactives: at the top dose activity change, negative = inhibition, usual class: inhibitors; shares compounds with PMP22 txn; AID 1508647, 2021; S16 Schwann cells Pmp22-HiBiT, luminescence, 48 h
Target sequence (P25094 whole entry, looked up): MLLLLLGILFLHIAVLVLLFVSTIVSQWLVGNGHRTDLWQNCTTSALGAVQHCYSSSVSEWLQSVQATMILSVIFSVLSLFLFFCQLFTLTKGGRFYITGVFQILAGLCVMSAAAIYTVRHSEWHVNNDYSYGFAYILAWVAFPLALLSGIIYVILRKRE
* = called active by the depositor; ? = inconclusive; . = no result shown; [ ] = dose if it differs, or a comment. Sampled rows, rich in hits. Any-hit rate of the full collection: about 3.3%. Unless noted, the call rests on the fitted dose curve; in most records, active means well fitted curve in the direction sought with a large enough effect; inconclusive means small, poorly fitted or top-dose-only effect, or another doubt; inactive means no such curve, though single readings can be large; an effect the other way counts as inactive or inconclusive.

SMILES | PMP22 txn | pS6 MEF inh | HTT promoter inh | S16 viability | FH mod | HTT-AS promoter | NLuc sat counter | NLuc Km ctr | FLuc counter | S16 F2sN tox cnf | PMP22 txn cnf | others
C[C@]1(OC(=O)/C=C\c2ccc(O)cc2)C[C@@H](O)[C@]2(O)C=CO[C@@H](O[C@@H]3O[C@H](CO)[C@@H](O)[C@H](O)[C@H]3O)C12 (some centres undefined) | . | . | . | . | 1.1%[53.3 µM] | . | . | . | . | . | .
NC(N)=NC(=O)c1cnn(-c2cccc3ncccc23)c1C1CC1 | . | . | . | . | 5.4% | . | . | . | . | . | .
C/C=C1\[C@H](O[C@@H]2O[C@H](CO)[C@@H](O)[C@H](O)[C@H]2O)OC=C(C(=O)O)[C@H]1CC(=O)OCCc1ccc(O)cc1 | . | . | . | . | 8.5%[53.3 µM] | . | . | . | . | . | .
Cc1ccccc1Cn1nnc2c(=O)[nH]c(C3CCN(C(=O)c4ccc(F)cc4)CC3)nc21 | 10.1µM* | 1.1% | ? | -14.3% | -0.9% | -27.3% | ? | -11.3% | 6.3% | -10.8% | -45.0%
CCOC(=O)c1cc2c(=O)n3ccccc3nc2n(CC(C)C)c1=NC(=O)COc1ccc(Cl)cc1 | 16µM* | 2.4% | -1.5% | -5.8% | -5.7% | 17.7% | -14.6% | 0.7% | -3.6% | -26.5% | ?
COc1cccc(C(=O)NCCN2CCN(c3ccc(Cl)cc3)CC2)c1 | . | . | . | . | -12.6%[53.3 µM] | . | . | . | . | . | .
[2H]C([2H])([2H])C(OC(=O)[C@H](C)N[P@](=O)(OC[C@H]1O[C@@H](n2ccc(=O)[nH]c2=O)[C@](C)(F)[C@@H]1O)Oc1ccccc1)C([2H])([2H])[2H] | . | . | . | . | 12.4% | . | . | . | . | . | .
CN1CCC(c2c(O)cc(O)c3c(=O)cc(-c4ccccc4Cl)oc23)C1CO (centres undefined) | . | . | . | . | 13.0% | . | . | . | . | . | .
CCc1ccc(N2C(=O)CSC23C(=O)N(Cc2cccc(OC)c2)c2ccccc23)cc1 (centres undefined) | 12.6µM* | -5.9% | -35.2% | ? | -18.0% | -37.4% | -7.3% | 5.6% | -6.2% | -13.2% | -46.8%
COC(=O)c1cc2occc2n1Cc1cccc(C)c1 | ? | 5.3% | -21.6% | 0.5% | 2.0% | -20.9% | -19.9% | ? | 2.6% | 7.5% | 20.1%
Cc1ccc(-n2nc3c(N4CCC(C(=O)NCc5ccccc5Cl)CC4)nnc(C)c3c2C)cc1 | ? | 0.4% | -2.2% | -3.5% | 3.3% | -13.8% | . | . | . | . | .
Cc1ccc(-n2c(SCc3nc(-c4ccc(Cl)cc4)no3)nnc2-c2ccncc2)cc1 | 12.6µM* | -19.9% | ? | ? | ? | -36.9% | -18.4% | ? | -2.5% | -7.0% | ?
N#Cc1c(Oc2ccc(F)c(NC(=O)Cc3cccc(C(F)(F)F)c3)c2)ccc2nc(NC(=O)C3CC3)sc12 | . | . | . | . | -12.5% | . | . | . | . | . | .
CCOc1ccc(NC(=O)CSc2oc(-c3ccc(F)cc3)nc2S(=O)(=O)c2ccc(C)cc2)cc1 | 11.9µM* | 2.93µM* | -1.0% | 1.8% | 5.0% | -10.7% | -2.0% | -0.4% | 1.7% | ? | 14.5µM* | PMP22 HiBiT cnf=25.3%
CO[C@@H]1[C@]2(O)C(=O)N3/C=C\C(C)(C)c4[nH]c5ccccc5c4/C=C\3C(=O)N2[C@]23[C@H](CO)C(C)(C)N2c2ccccc2[C@]13O | . | . | . | . | -1.2%[53.3 µM] | . | . | . | . | . | .
COc1cc(C(=O)OC[C@H]2O[C@@H](Oc3ccccc3/C=C/C(=O)O)[C@H](O)[C@@H](O)[C@@H]2O)cc(OC)c1OC | . | . | . | . | -1.7%[53.3 µM] | . | . | . | . | . | .
COc1ccc(NC(=O)Cn2cnc3ccc(S(=O)(=O)N4CCC(C)CC4)cc3c2=O)c(OC)c1 | 0.6% | -2.4% | -24.9% | 6.2% | -4.3% | -29.2% | . | . | . | . | .
CSc1nc2sc3c(c2c(=O)n1-c1ccc(C)cc1)CCCC3 | 14.1µM* | -0.8% | -6.4% | 20.0% | 4.5% | -18.0% | 4.85µM* | ? | 4.5% | 6.1% | ?
COc1ccccc1NC(=O)Cn1nnc(C(=O)NCc2cccs2)c1N | 1.21µM* | -11.7% | ? | -9.4% | -2.8% | -31.9% | -3.9% | -0.9% | -0.5% | 6.4% | ?

From PubChem BioAssay
